Experimental data published in PubChem BioAssay.
Activity calls are given as the source filed them.

Experiments:
[1] = system: Human papillomavirus type 1a protein E7 (residues 44-93); experiment: HPV1a E7 fragment binders on microarrays, primary screen, biochemical, small-molecule microarray, residues 44-93, 635 nm fluorescence (AID 1108); details: small-molecule microarray binding, fluorescence 635 nm; higher = more signal;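 note: E7 fragment applied at 1 µg/mL in TBST for 1 h at 4 C; score combines spot fluorescence with its signal to noise ratio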
[2] = modulators of HCV replicon luciferase signal, primary screen, HCV replication inhibitor project, Huh7 cells, luciferase reporter (AID 1109); details: 48 h, higher = more signal;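 note: huh7 hepatoma cells harbouring a luciferase neomycin HCV replicon reporter; luciferase luminescence as measure of HCV replicon replication; test concentration not given here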
[3] = biological target: Left-right determination factor 2 (Homo sapiens) (UniProt O00292); experiment: LEFTY2 binders on small-molecule microarrays, primary screen, biochemical, small-molecule microarray, 635 nm fluorescence scan (AID 1110); details: LEFTY2 binding, higher = more signal
Chain of Left-right determination factor 2 (Homo sapiens) (O00292 whole entry, looked up): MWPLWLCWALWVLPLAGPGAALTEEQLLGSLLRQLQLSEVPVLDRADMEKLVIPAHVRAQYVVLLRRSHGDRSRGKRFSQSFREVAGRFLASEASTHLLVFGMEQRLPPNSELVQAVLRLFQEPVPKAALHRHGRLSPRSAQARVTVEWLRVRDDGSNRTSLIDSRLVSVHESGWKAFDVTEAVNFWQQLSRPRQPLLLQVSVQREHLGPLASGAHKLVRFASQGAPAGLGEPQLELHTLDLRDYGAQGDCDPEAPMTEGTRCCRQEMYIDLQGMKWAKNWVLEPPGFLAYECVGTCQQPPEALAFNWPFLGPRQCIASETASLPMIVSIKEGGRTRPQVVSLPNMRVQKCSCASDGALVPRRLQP

[4] = biological target: Calmodulin-1 (Homo sapiens) (UniProt P0DP23); experiment: CALM1 binders on microarrays, EGTA buffer, profiling panel, biochemical, small-molecule microarray, Cy5-labelled CALM1 (AID 1111); details: Cy5-CALM1 binding fluorescence, higher = more signal;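 note: labelled calmodulin applied in Tris saline Tween buffer holding calcium plus EGTA and DTT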
[5] = biological target: Calmodulin-1 (Homo sapiens) (UniProt P0DP23); experiment: calcium-bound CALM1 binders on microarrays, profiling panel, artefact control for SMM control-protein annotation, biochemical, small-molecule microarray, Cy5-labelled CALM1, plus calcium (AID 1112); details: Cy5-CALM1 binding fluorescence, higher = more signal;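 note: score merges spot fluorescence with signal to noise from triplicate slides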
[6] = small-molecule microarray binders of probe aWnt5a, primary screen, biochemical, biotinylated probe, 635/667 nm fluorescence (AID 1113); details: higher = more signal;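 note: score merges 667 nm fluorescence intensity with signal-to-noise per printed feature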
[7] = small-molecule microarray binders of probe aShh, primary screen, biochemical, biotinylated probe, 635/667 nm fluorescence (AID 1114); details: higher = more signal;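 note: probe is biotin-labelled aShh protein from a stem cell growth factor screen; measures binding of labelled protein to compounds printed on the slide; score merges feature fluorescence at 667 nm with signal-to-noise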
[8] = small-molecule microarray binders of probe aNog, primary screen, biochemical, biotinylated probe, 635/667 nm fluorescence (AID 1115); details: higher = more signal;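 note: probe is biotinylated aNog protein used at 0.15 µg/mL for 1 h at 4 C; z-score combines 667 nm fluorescence of each spot with its signal to noise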
[9] = biological target: Torsin-1A-interacting protein 1 (Homo sapiens) (UniProt Q5JTV8); experiment: LAP1 binders from COS7 cell lysate, primary screen, small-molecule microarray, 635/667 nm fluorescence (AID 1116); details: COS7-hLAP1 lysate binding, 635 nm fluorescence, higher = more signal
Chain of Torsin-1A-interacting protein 1 (Homo sapiens) (Q5JTV8 whole entry, looked up): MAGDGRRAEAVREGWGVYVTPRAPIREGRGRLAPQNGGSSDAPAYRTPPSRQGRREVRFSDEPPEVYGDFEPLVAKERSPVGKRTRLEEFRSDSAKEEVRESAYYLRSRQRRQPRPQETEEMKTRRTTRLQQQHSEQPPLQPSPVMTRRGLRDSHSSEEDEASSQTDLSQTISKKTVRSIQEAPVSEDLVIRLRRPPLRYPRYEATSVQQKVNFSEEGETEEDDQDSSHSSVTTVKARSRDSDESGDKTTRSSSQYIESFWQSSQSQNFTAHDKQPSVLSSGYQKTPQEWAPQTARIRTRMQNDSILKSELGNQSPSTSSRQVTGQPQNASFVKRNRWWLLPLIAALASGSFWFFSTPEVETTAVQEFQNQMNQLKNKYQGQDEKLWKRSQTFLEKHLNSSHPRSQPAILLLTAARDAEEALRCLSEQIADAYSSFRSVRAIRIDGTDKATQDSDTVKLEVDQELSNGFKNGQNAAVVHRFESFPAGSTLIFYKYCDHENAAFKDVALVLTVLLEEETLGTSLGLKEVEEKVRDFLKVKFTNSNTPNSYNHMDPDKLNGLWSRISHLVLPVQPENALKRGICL

[10] = biological target: Alpha-bungarotoxin (Bungarus multicinctus) (UniProt P60615); experiment: alpha-bungarotoxin binders on microarray, profiling panel, artefact control for SMM control protein annotation, biochemical, small-molecule microarray, Alexa647 label, 635/667 nm fluorescence (AID 1117); details: alpha-BTX-A647 binding fluorescence, higher = more signal
Chain of Alpha-bungarotoxin (Bungarus multicinctus) (P60615 whole entry, looked up): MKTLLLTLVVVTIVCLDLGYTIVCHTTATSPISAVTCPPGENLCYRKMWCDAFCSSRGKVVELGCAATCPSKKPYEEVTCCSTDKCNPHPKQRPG

Albumin (Bos taurus) = Albumin (Bos taurus) (UniProt P02769); experiment: bovine serum albumin binders on microarray, profiling panel, artefact control for SMM control protein annotation, biochemical, small-molecule microarray, Alexa647 label, 635/667 nm fluorescence (AID 1118); details: BSA-A647 binding, fluorescence 635 nm, higher = more signal;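 note: score merges 667 nm emission intensity and signal-to-noise per printed compound spot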
Chain of Albumin (Bos taurus) (P02769 whole entry, looked up): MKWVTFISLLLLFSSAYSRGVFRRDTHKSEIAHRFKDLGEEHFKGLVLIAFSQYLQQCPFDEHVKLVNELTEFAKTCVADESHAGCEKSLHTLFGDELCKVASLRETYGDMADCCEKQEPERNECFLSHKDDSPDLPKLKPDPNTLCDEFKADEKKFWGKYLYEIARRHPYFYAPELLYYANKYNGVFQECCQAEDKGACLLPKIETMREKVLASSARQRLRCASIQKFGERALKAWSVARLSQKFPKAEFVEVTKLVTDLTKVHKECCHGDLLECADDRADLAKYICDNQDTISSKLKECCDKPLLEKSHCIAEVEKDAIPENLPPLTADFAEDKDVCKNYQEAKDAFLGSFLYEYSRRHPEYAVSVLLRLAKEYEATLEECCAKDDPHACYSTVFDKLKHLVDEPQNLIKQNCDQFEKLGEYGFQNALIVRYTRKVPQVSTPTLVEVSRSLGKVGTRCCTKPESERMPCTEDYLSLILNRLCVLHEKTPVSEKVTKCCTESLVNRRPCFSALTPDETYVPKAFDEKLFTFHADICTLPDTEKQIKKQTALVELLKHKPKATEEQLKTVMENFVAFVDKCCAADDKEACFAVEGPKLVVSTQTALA

[11] = small-molecule microarray binders of probe aXIP, primary screen, biochemical, NeuroSMM set, 635/667 nm fluorescence (AID 1119); details: higher = more signal, called active from +8 up or from −8 down;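 note: probe is the protein aXip251-270 applied at 1 µg/mL to compound-printed slides; binding of probe to printed compounds measured as 667 nm fluorescence plus signal to noise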
[12] = small-molecule binders of probe aNOTCH3, primary screen, biochemical, small-molecule microarray, 635/667 nm fluorescence (AID 1120); details: higher = more signal;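 note: probe is a biotin-tagged antibody raised against NOTCH3 rather than NOTCH3 protein; score merges spot fluorescence near 667 nm with spot signal to noise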
[13] = small-molecule binders of probe aNOTCH2, primary screen, biochemical, small-molecule microarray, 635/667 nm fluorescence (AID 1121); details: higher = more signal;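 note: score merges feature fluorescence read at 667 nm with its signal to noise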
[14] = biological target: Carbonic anhydrase 2 (Homo sapiens) (UniProt P00918); experiment: CAII small-molecule binders, profiling panel, biochemical, small-molecule microarray, Alexa647-labelled CAII (AID 1122); details: CAII-A647 binding fluorescence, higher = more signal
[15] = COS7 lysate on small-molecule microarray, probe aHis, 635 nm (AID 1123); details: COS7 cell lysate, fluorescence, higher = more signal;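 note: z-score combines 667nm fluorescence intensity with signal-to-noise per printed compound spot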
[16] = compound binding in COS7 lysate, probe aLAP1, primary screen, cell lysate, small-molecule microarray (AID 1124); details: probe aLAP1, fluorescence, higher = more signal;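 note: lysate comes from COS7 cells expressing LAP1 and is applied at 0.3 µg/mL; score merges spot fluorescence near 667 nm with signal-to-noise over triplicate slides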
Sam68 (KHDRBS1) = experiment: Sam68 small-molecule binders, primary screen, biochemical, small-molecule microarray, 635 nm fluorescence (AID 1125); details: small-molecule microarray binding, higher = more signal;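 note: score merges 667 nm channel intensity with signal to noise over triplicate slides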
[17] = system: Chordin-like protein 2 (CHRDL2); experiment: CHRDL2 small-molecule binders, primary screen, biochemical, small-molecule microarray, 635 nm fluorescence (AID 1126); details: small-molecule microarray binding, fluorescence 635 nm; higher = more signal;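 note: printed compound slides probed with Chrdl2 protein at 4 µg/mL for 1 h at 4 C; score merges 667 nm emission intensity with signal to noise over three replicate slides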
[18] = biological target: Concanavalin-A (Canavalia ensiformis) (UniProt P02866); experiment: ConA small-molecule binders, primary screen, artefact control for SMM control protein annotation, biochemical, small-molecule microarray, Alexa647 label, 635 nm (AID 1127); details: ConA-A647 binding fluorescence, higher = more signal;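 note: z combines 667 nm emission intensity with signal-to-noise across three replicate slides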
Chain of Concanavalin-A (Canavalia ensiformis) (P02866 whole entry, looked up): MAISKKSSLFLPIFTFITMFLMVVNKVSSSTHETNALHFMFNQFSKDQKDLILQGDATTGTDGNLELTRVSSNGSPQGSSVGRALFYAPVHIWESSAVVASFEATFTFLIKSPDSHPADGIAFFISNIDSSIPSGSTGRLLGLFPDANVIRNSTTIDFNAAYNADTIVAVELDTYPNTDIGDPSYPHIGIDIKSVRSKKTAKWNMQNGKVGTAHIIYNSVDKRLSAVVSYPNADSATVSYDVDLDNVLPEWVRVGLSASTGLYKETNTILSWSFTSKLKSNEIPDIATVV

Compound | composite z-score [1] | z-score [2] | composite z-score [3] | composite z-score [4] | composite z-score [5] | composite z-score [6] | composite z-score [7] | composite z-score [8] | composite z-score [9] | composite z-score [10] | composite z-score (Albumin (Bos taurus)) | composite Z-score [11] | composite z-score [12] | composite z-score [13] | composite z-score [14] | composite z-score [15] | composite z-score [16] | composite z-score (Sam68 (KHDRBS1)) | composite z-score [17] | composite z-score [18]
CC(C)C[C@@H]1NC(=O)[C@H]2C[C@@H](C(=O)NCCCCCC[N+](C)(C)C)[C@@H](c3ccc(O)cc3)N2C1=O | 0.183 | 0.549 | -0.29 | -0.602 | -0.781 | -0.229 | 0.0856 | -0.169 | 0.418 | -0.111 | 0.34 | 0.448 (inactive) | -0.126 | -0.164 | 0.717 | 0.439 | 0.102 | -0.907 | 0.362 | 0.452
COC(=O)Cn1c(C(=O)N2CCCC2)cc2c1C[C@H]1CN(C(=O)c3ccccc3)[C@@](Cc3ccccc3)(C(=O)OC)[C@@H]21 | 0.225 | -1.02 | -0.0875 | 0.79 | 0.589 | -0.006 | 0.0639 | -0.374 | 0.261 | 0.236 | 1.06 | 0.0529 (inactive) | -0.0647 | 0.0292 | 0.752 | 1.99 | -0.263 | 0.185 | -1.13 | 0.831
Cc1ccc(S[C@]2(C(=O)NC(C)C)CC(=O)N(C3Cc4ccccc4C3)[C@@H]2c2ccc(CO)cc2)cc1 | 0.951 | -2.01 | -0.873 | -0.329 | -0.603 | -0.098 | -0.421 | -0.315 | 1.52 | 1.12 | 0.451 | 0.52 (inactive) | -0.409 | -0.205 | 0.81 | 1.86 | 0.123 | -0.0334 | -1.2 | 1.16
C[C@H]1COC(=O)[C@@H]2CCCN2C(=O)[C@@H](C)COC(=O)[C@@H]2CCCN2C1=O | -0.663 | -0.004 | 0.417 | -0.835 | -1.09 | -0.124 | -0.0626 | -0.367 | -0.392 | -0.394 | -0.503 | -0.221 (inactive) | -0.241 | -0.108 | -0.525 | -0.99 | -0.111 | -1.02 | 0.296 | -0.0254
O=C1OCCC=C[C@H]2OC34C=CCN(Cc5ccccc5)C(=O)[C@H]3N(CCO)C(=O)[C@@H]4C12 (stereo not given in full) | -0.936 | -1.23 | -0.591 | -0.675 | 0.681 | -0.248 | -0.276 | -0.224 | -0.18 | -2.01 | -0.121 | -0.141 (inactive) | -0.0967 | -0.19 | 0.459 | -0.59 | -0.227 | -1.04 | -0.849 | -1.18
C#C[C@H](O[Si](C#Cc1ccccc1)(C(C)C)C(C)C)c1ccccc1 | -0.285 | -0.733 | -0.962 | -0.226 | 0.418 | -0.162 | -0.154 | -0.333 | -0.246 | 0.821 | 0.0778 | 0.422 (inactive) | -0.293 | -0.0743 | 0.564 | 0.0271 | 0.252 | 0.0094 | -0.429 | -0.683
